# Screening results deposited in PubChem BioAssay by National Center for Advancing Translational Sciences (NCATS).
# D2 PAM-1: positive allosteric modulators of human D2 dopamine receptor. HEK293 T-REx D2, calcium flux, EC20 dopamine potentiation. potentiation, % at 10 µM. hit rate 0.34% among 340,000;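 active = potentiation over 3 SD above the plate norm, cut at about 30% in these data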; also: 0% is about no effect
# Target sequence (P14416 whole entry, looked up): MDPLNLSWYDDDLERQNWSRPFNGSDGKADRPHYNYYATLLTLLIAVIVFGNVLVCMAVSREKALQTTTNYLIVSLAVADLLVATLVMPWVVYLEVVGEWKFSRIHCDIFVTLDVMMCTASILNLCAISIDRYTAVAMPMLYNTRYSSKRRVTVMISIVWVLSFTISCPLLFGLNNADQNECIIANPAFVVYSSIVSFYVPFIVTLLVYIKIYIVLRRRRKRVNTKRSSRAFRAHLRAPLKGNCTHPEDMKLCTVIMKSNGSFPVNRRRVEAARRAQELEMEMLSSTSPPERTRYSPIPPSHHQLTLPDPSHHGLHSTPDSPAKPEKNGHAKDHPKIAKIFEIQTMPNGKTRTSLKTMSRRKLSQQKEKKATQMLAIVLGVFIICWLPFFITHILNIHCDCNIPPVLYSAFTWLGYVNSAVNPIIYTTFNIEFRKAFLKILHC
#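 Using a no-wash calcium dye in inducible, force-coupled HEK293 Trex cells expressing D2, we tracked fluorescence each second for 180 s after compound, then for 180 s after EC20 dopamine to detect augmented signalling.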
# D2 antagonist: D2 dopamine receptor (human) antagonism. hit rate 2% among 340,000. P14416. HEK293 TREx D2 cells, calcium flux, dopamine EC80. inhibition, % at 10 µM. AID 485344; in the data active = inhibition above about 30%; inactive = below that, where a call was filed; also: 0% is about no effect
#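 Read-out: kinetic calcium fluorescence (1 cycle/s) in inducible HEK293 T-REx D2 cells after an EC80 dopamine addition that followed 180 s compound preincubation. Loss of the dopamine response indicates antagonism.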
# D2 ag-1: agonists of human D2 dopamine receptor (beta-arrestin); activation, % (no concentration beside the values); P14416; hit rate 0.084% among 360,000; AID 624465; DiscoveRx PathHunter D2 beta-arrestin, luminescence, 90 min; 100% = 57 uM dopamine signal; in the data active = activation above about 40%
#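 Agonist mode: compounds alone added to overnight-plated D2 PathHunter cells for 90 min at 37 C, with 57 uM final dopamine (EC100) defining full response. Beta-arrestin recruitment detected by chemiluminescent reagent, read after 1 h at ambient temperature.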
# D2 ag-2: activates the human D2 dopamine receptor; P14416; HEK293 T-REx D2 cells, calcium flux agonist mode; activation, % at 2 µM; hit rate 0.53% among 340,000; AID 485358;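 active = activation over 3 SD above normal in the single-dose calcium agonist read, cut at about 30% in these data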; also: 0% is about no effect
#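 Agonism scored from kinetic calcium signal (1 read/sec, 180 s) following compound pin transfer, after a 10 s baseline. Cells: HEK293 Trex line expressing inducible D2 receptor coupled to calcium, dye-loaded after overnight culture at 30 C.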
# D2 PAM-2: positive allosteric modulators of human D2 dopamine receptor | DiscoveRx D2 beta-arrestin cells, luminescence, 90 min; 100% = 57 uM dopamine signal | potentiation, % (no concentration beside the values) | hit rate 0.23% among 360,000 | AID 624464; in the data active = potentiation above about 50%
#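 D2 cells co-treated with compound plus 50 nM dopamine (EC20) for 90 min at 37 deg C to detect potentiation. Beta-arrestin recruitment was read as enzyme-fragment luminescence after 1 h at ambient temperature. Full response was set by 57 uM dopamine.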
# Numbers without * were called inactive; nt = not tested or not shown. Rows were chosen to be rich in hits. Some 2.4% of all compounds tested hit in one or more screens of this group.
SMILES,D2 PAM-1,D2 antagonist,D2 ag-1,D2 ag-2,D2 PAM-2
Fc1ccc(N2CCN(Cc3cnc(Cl)s3)CC2)cc1,-12,-12,-1,39*,-14
Cc1cc(C(=O)NCCCN2CCN(c3cc(Cl)ccc3C)CC2)n(-c2ccccc2)n1,-28,47*,-1,-2,-10
O=C1C=C(Nc2ccc(Cl)cc2)CC(c2ccc(Cl)cc2)C1 (stereo unspecified),28,48*,-1,-2,-28
Cc1ccccc1-c1cc2nc(OCC3CCCO3)n(C)c(=O)c2s1 (stereo unspecified),nt,nt,0,nt,-10
Cn1cccc1/C=N/n1c(-c2ccco2)n[nH]c1=S,-1,4,-1,1,-1
O=C1C=C(c2ccc(-c3ccccc3)c(F)c2)C[C@@H](c2ccc(Cl)cc2)C1,14,0,-4,4,0
C/C(=N\Nc1nc(C)cc(=O)[nH]1)C1CC1,14,-4,-3,-1,-1
C=CCC1=C/C(=C\c2c(N)n3nc(CC(=O)N4CCCC4)sc3nc2=O)C=C(OC)C1=O,-5,2,-5,40*,-2
Fc1ccc(-c2csc(=S)[nH]2)cc1,-2,31*,-2,0,-4
COc1cc(OC)c(NC(=O)N2CCOc3ccc(C)cc32)cc1Cl,nt,nt,nt,0,nt
O=c1cc(-c2ccc([N+](=O)[O-])cc2)nc2cc(-c3ccc(Cl)cc3)[nH]n12,-14,35*,nt,-1,nt
NC(=O)C1CCN(CC(=O)c2c[nH]c3ccc(F)cc23)CC1,-3,-6,1,-1,-12
CCC(C)NC(=O)CN1C(=O)COc2ccc(S(=O)(=O)N3CCOCC3)cc21 (stereo unspecified),-9,44*,-1,0,3
O=S(=O)(NCCc1ccc(F)cc1)c1cc(C(F)(F)F)ccc1Br,nt,nt,-1,nt,nt
O=C(NCc1ccc(F)cc1)c1cc(C2CCCN(C(=O)C3CCCCC3)C2)on1 (stereo unspecified),nt,nt,-3,nt,5
CC1(C)C(=O)NC(=O)N1Cc1ccccc1,-5,45*,-3,0,-16
COc1ccc(C(=O)c2ccc(OC)c(OC)c2)cc1OC,-8,-7,-2,0,-2
Cc1ccc(Oc2nc(-c3ccccc3)ncc2S(C)(=O)=O)cc1,9,9,-3,0,7
O=C(NCc1ccccc1Cl)NC(=O)c1ccccc1,-13,33*,1,0,-3
O=C(Oc1ccccc1Cl)c1ccc2c(=O)n3c(nc2c1)CCC3,19,8,10,0,-12
O=C(NCC1CCCO1)c1cc(S(=O)(=O)Nc2ccc(Br)cc2)ccc1Cl (stereo unspecified),3,53*,2,0,9
Cc1ccc(NC(=O)Cn2nc(C(F)(F)F)c3c2CCC3)cc1C,4,nt,nt,-1,nt
CCOC(=O)c1c(NC(C)=O)c2c3c(sc2n1Cc1cc(C)ccc1C)CCCC3,2,nt,nt,nt,nt
Cn1c(=O)c2c(nc(SCC(=O)Nc3ccc(OC(F)(F)F)cc3)n2Cc2cccc(C(F)(F)F)c2)n(C)c1=O,23,nt,nt,-1,nt
COc1ccc(-c2cc3c(=O)n(CC(=O)NCc4ccc(Cl)cc4)ncn3n2)cc1,-1,-18,-4,0,-2
SMILES,D2 PAM-1,D2 antagonist,D2 ag-1,D2 ag-2,D2 PAM-2
O=C(Nc1cc2ccc(O)cc2oc1=O)c1ccccc1,-6,nt,nt,1,nt
CN1CCCC(CC2Oc3ccccc3Sc3ccccc32)C1 (stereo unspecified),-33,96*,-6,3,-17
CCOc1ccc(NC(=O)C2CC(=O)OC2c2ccccc2)cc1 (stereo unspecified),1,-10,10,0,-5
COc1ccc(OC)c(S(=O)(=O)NCCc2sc(-c3ccc(C)cc3)nc2C)c1,3,nt,nt,-3,nt
CCc1noc(C)c1C(=O)NNC(=O)c1nn(CC)c(=O)c2ccccc12,-1,12,-5,-1,25
COc1cc(/C=c2\s/c(=C(/C#N)C(=O)N3CCCC3)n(-c3ccccc3)c2=O)ccc1O,-1,8,-2,39*,-6
O=C(Cc1cccc(NC(=O)C2CCN(C(=O)C3CCC3)CC2)c1)Nc1cccc(C(=O)N2CCCCC2)c1,nt,nt,1,nt,-1
